About 7,900 targets were measured; listed, in parts, are those with a hit and a random draw of the rest. About 0.6% of all pairs of compound and target were hits. Values without a mark were called inactive.
Columns and labels:
Assay in all cases: log2 fold change, soluble protein after heating vs DMSO (PISA); higher = thermal stabilisation; K562 cells, 10 uM, 30 min; active = over 0.2 and 3.5 SD of the protein, either way, in both replicates (recomputed)
[1] = compound: COC1=CC=C(C=C1)CN2C=CC3=C2C=C(C=C3)C(=O)NO
Outline: (§1)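 Values are thermal stability changes relative to control samples and are taken from duplicates. They are stated as log2 fold changes. Before quantification by TMTpro 16plex LC-MS/MS with equalised channel sums, K562 cells at 2×10^6 cells/mL were treated with 10 μM compound for 30 min, heated in aliquots for 3 min across 48°C-58°C, pooled, extracted in PBS with 0.5% NP-40 at 4°C, and centrifuged at 21,000xg for 90 min to give the soluble supernatant.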

filanesib = compound: CON(C)C(=O)N1N=C(c2cc(F)ccc2F)S[C@@]1(CCCN)c1ccccc1 [filanesib]
Outline: as §1

zotarolimus = compound: CO[C@H]1C[C@@H]2CC[C@@H](C)[C@@](O)(O2)C(=O)C(=O)N2CCCC[C@H]2C(=O)O[C@H]([C@H](C)C[C@@H]2CC[C@H](n3cnnn3)[C@H](OC)C2)CC(=O)[C@H](C)/C=C(\C)[C@@H](O)[C@@H](OC)C(=O)[C@H](C)C[C@H](C)/C=C/C=C/C=C/1C [zotarolimus]
Outline: as §1

idasanutlin = compound: COc1cc(C(=O)O)ccc1NC(=O)[C@@H]1N[C@@H](CC(C)(C)C)[C@](C#N)(c2ccc(Cl)cc2F)[C@H]1c1cccc(Cl)c1F [idasanutlin]
Outline: as §1

alisertib = compound: COc1cc(Nc2ncc3c(n2)-c2ccc(Cl)cc2C(c2c(F)cccc2OC)=NC3)ccc1C(=O)O [alisertib]
Outline: as §1

[2] = compound: COc1cc2nc(-c3cc(F)ccc3O)nc(N[C@@H]3CNC[C@H]3C(C)(C)O)c2cc1OC
Outline: as §1

gefitinib = compound: COc1cc2ncnc(Nc3ccc(F)c(Cl)c3)c2cc1OCCCN1CCOCC1 [gefitinib]
Outline: as §1

[3] = compound: COc1cccc2cc(-c3nc([C@H]4CC[C@H](C(=O)O)CC4)n4ncnc(N)c34)[nH]c12
Outline: as §1

lapatinib = compound: CS(=O)(=O)CCNCc1ccc(-c2ccc3ncnc(Nc4ccc(OCc5cccc(F)c5)c(Cl)c4)c3c2)o1 [lapatinib]
Outline: as §1

pictilisib = compound: CS(=O)(=O)N1CCN(Cc2cc3nc(-c4cccc5[nH]ncc45)nc(N4CCOCC4)c3s2)CC1 [pictilisib]
Outline: as §1

[4] = compound: CS(=O)(=O)c1ccc(-c2cnc(N)c(C(=O)Nc3ccccc3)n2)cc1
Outline: as §1

crizotinib = compound: C[C@@H](Oc1cc(-c2cnn(C3CCNCC3)c2)cnc1N)c1c(Cl)ccc(F)c1Cl [crizotinib]
Outline: as §1

[5] = compound: C[C@@H]1COCCN1C2=NC(=NC(=C2)C3(CC3)S(=O)(=O)C)C4=C5C=CNC5=CC=C4
Outline: as §1

[6] = compound: C[C@H](C1=CC=C(C=C1)C(=O)NC2=C3C=CNC3=NC=C2)N
Outline: as §1

duvelisib = compound: C[C@H](Nc1ncnc2nc[nH]c12)c1cc2cccc(Cl)c2c(=O)n1-c1ccccc1 [duvelisib]
Outline: as §1

gandotinib = compound: Cc1cc(Nc2cc(CN3CCOCC3)c3nc(C)c(Cc4ccc(Cl)cc4F)n3n2)n[nH]1 [gandotinib]
Outline: as §1

tozasertib = compound: Cc1cc(Nc2cc(N3CCN(C)CC3)nc(Sc3ccc(NC(=O)C4CC4)cc3)n2)n[nH]1 [tozasertib]
Outline: as §1

[7] = compound: Cc1cc(SCc2sc(-c3ccc(C(F)(F)F)cc3)nc2C)ccc1OCC(=O)O
Outline: as §1

doramapimod = compound: Cc1ccc(-n2nc(C(C)(C)C)cc2NC(=O)Nc2ccc(OCCN3CCOCC3)c3ccccc23)cc1 [doramapimod]
Outline: as §1

ispinesib = compound: Cc1ccc(C(=O)N(CCCN)[C@@H](c2nc3cc(Cl)ccc3c(=O)n2Cc2ccccc2)C(C)C)cc1 [ispinesib]
Outline: as §1

Sequence of UniProt Q13356 (Q13356 whole entry, looked up): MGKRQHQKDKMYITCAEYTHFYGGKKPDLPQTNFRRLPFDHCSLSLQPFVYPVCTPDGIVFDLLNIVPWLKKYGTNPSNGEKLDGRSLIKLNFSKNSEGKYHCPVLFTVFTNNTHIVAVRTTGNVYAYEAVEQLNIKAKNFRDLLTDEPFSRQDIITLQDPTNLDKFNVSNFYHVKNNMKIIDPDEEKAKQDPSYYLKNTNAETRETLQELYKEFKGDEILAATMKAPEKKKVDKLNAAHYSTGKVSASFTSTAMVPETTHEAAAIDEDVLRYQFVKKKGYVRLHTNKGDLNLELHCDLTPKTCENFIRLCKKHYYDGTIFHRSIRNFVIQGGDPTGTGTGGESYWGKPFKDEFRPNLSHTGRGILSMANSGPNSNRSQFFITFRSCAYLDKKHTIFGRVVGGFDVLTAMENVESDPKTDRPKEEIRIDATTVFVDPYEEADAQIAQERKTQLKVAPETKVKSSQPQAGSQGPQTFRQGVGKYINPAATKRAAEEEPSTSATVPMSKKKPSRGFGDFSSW
Sequence of UniProt P62195 (P62195 whole entry, looked up): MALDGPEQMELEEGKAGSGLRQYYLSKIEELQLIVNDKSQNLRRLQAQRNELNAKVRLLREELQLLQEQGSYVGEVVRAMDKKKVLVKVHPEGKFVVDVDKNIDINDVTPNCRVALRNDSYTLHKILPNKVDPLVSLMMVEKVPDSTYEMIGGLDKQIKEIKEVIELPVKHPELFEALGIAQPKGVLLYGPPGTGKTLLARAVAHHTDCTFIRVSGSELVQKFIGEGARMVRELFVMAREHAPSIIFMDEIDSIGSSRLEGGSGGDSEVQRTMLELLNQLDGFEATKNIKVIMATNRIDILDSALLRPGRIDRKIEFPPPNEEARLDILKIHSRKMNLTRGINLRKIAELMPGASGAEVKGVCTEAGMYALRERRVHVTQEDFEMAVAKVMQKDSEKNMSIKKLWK
Sequence of UniProt Q5H8A4 (Q5H8A4 whole entry, looked up): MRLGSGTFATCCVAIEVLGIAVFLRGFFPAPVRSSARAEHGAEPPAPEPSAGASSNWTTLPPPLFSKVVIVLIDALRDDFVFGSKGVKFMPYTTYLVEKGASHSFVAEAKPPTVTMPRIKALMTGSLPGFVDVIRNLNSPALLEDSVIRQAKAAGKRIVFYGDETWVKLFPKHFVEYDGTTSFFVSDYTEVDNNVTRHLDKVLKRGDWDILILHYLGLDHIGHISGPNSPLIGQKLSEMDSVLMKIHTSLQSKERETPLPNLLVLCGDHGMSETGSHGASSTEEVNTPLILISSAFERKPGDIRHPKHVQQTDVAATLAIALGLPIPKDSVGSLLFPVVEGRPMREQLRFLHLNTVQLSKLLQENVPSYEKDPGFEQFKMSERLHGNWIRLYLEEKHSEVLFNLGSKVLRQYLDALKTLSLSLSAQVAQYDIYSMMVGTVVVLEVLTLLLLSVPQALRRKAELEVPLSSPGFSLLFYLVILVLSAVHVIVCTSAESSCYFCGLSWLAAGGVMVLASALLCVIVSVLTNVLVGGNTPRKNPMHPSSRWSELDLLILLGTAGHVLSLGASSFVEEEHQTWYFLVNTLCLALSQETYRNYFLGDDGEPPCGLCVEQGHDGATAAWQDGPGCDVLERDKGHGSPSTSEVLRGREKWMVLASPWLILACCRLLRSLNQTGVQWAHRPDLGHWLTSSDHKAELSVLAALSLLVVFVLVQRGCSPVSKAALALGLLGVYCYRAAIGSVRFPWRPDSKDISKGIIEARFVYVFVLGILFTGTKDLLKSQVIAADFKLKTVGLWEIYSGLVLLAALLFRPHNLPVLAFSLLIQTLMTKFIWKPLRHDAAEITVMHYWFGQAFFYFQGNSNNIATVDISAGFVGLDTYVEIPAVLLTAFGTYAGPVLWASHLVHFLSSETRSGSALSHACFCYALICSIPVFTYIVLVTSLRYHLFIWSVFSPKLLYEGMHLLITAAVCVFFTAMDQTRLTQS
Sequence of UniProt Q8NEB9 (Q8NEB9 whole entry, looked up): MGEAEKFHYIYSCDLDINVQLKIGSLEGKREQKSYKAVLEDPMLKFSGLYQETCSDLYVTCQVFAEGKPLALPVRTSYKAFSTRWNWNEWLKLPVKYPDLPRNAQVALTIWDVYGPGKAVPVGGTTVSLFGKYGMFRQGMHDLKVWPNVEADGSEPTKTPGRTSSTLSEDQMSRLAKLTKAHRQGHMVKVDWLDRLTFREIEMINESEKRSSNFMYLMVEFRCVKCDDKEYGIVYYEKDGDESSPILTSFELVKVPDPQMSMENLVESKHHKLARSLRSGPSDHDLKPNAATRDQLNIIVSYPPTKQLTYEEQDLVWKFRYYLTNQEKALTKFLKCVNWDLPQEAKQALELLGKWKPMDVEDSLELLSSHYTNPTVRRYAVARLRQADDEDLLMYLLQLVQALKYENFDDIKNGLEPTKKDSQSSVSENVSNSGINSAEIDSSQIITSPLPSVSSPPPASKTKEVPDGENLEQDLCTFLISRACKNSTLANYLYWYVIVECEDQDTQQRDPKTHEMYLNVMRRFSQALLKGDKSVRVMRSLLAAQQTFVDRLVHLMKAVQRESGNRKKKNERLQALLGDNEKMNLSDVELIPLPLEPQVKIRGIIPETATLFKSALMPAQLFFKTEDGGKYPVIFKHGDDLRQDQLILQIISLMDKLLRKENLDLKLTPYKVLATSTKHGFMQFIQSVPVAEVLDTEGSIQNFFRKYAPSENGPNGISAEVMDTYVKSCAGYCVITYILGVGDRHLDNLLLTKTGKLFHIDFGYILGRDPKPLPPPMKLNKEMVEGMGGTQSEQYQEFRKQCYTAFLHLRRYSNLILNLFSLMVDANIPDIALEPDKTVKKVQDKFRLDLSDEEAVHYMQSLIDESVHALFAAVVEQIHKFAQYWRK
Sequence of UniProt Q8N5Y8 (Q8N5Y8 whole entry, looked up): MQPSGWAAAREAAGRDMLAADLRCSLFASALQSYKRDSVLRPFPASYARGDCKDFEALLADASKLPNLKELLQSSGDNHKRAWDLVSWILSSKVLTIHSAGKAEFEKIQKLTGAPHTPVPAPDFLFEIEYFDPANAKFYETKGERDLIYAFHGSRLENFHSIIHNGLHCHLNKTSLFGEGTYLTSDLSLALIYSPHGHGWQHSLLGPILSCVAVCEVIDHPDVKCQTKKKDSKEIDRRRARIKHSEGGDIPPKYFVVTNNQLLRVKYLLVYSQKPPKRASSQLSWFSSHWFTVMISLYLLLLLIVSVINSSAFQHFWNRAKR
Sequence of UniProt P28072 (P28072 whole entry, looked up): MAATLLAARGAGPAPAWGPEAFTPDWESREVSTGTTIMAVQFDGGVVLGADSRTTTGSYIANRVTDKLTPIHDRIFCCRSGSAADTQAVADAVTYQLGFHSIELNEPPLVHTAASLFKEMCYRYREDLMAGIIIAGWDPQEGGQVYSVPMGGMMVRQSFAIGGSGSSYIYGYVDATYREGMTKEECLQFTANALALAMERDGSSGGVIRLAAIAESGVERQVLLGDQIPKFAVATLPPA
Sequence of UniProt Q969N2 (Q969N2 whole entry, looked up): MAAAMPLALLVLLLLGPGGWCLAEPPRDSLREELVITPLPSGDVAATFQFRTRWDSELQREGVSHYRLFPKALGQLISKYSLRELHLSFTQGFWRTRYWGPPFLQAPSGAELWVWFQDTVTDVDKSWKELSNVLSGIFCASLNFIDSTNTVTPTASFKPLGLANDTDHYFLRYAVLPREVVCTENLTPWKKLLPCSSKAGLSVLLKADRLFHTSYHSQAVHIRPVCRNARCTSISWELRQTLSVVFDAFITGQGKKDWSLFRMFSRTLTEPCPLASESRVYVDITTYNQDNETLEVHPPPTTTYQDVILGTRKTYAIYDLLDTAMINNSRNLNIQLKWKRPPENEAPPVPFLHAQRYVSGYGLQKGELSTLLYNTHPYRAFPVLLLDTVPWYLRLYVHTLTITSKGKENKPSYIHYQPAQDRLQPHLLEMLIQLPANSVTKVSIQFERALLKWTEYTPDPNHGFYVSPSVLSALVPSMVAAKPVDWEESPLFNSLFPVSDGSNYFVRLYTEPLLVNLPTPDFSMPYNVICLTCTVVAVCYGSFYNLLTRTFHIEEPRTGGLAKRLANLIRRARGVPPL
Sequence of UniProt Q9Y3C6 (Q9Y3C6 whole entry, looked up): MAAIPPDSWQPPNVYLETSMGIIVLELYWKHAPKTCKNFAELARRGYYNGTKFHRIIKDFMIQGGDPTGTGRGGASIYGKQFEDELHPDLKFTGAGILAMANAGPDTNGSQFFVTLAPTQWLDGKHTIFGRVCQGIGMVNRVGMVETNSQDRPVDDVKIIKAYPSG
Sequence of UniProt Q6GMV3 (Q6GMV3 whole entry, looked up): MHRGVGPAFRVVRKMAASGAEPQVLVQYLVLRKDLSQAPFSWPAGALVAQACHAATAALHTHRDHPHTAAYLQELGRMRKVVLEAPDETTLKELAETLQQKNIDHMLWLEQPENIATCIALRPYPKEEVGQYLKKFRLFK
Sequence of UniProt P10644 (P10644 whole entry, looked up): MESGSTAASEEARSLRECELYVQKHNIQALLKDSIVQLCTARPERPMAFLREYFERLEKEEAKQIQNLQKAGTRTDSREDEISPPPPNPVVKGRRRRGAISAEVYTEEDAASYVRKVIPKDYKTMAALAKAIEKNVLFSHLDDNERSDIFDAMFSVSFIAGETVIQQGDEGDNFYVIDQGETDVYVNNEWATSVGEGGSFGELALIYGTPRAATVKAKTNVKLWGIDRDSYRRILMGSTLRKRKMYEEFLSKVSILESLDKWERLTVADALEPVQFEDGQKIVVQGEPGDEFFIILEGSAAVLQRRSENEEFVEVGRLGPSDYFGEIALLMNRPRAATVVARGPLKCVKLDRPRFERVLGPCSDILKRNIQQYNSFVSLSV
Sequence of UniProt O00628 (O00628 whole entry, looked up): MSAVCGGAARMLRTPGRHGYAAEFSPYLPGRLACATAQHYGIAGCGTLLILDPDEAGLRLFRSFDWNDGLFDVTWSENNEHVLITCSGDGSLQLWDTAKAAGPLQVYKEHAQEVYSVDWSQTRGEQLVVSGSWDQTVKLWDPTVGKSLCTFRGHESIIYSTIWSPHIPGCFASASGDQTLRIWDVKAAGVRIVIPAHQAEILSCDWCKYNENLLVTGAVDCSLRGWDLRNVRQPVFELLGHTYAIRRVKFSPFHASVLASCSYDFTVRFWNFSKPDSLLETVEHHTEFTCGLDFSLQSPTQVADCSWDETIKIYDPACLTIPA

Target | log2 fold change [1] | log2 fold change (filanesib) | log2 fold change (zotarolimus) | log2 fold change (idasanutlin) | log2 fold change (alisertib) | log2 fold change [2] | log2 fold change (gefitinib) | log2 fold change [3] | log2 fold change (lapatinib) | log2 fold change (pictilisib) | log2 fold change [4] | log2 fold change (crizotinib) | log2 fold change [5] | log2 fold change [6] | log2 fold change (duvelisib) | log2 fold change (gandotinib) | log2 fold change (tozasertib) | log2 fold change [7] | log2 fold change (doramapimod) | log2 fold change (ispinesib)
PIGG (UniProt Q5H8A4) | -0.01 | -0.062 | 0.073 | 0.019 | -0.048 | 0.098 | -0.122 | 0.049 | 0.046 | 0.017 | 0.062 | -0.053 | 0.01 | -0.041 | 0.046 | -0.035 | -0.013 | 0.011 | 0.098 | -0.02
PEX7 (UniProt O00628) | 0.013 | -0.063 | 0.058 | -0.002 | -0.01 | -0.09 | -0.003 | 0.072 | -0.032 | 0.055 | -0.011 | -0.037 | 0.121 | 0.024 | 0.04 | -0.005 | -0.042 | 0.145 | 0.002 | -0.078
PSMD5 (UniProt Q16401) | 0.024 | -0.046 | 0.013 | -0.055 | -0.055 | -0.017 | -0.013 | 0 | 0.017 | -0.017 | 0.008 | 0.006 | 0.046 | -0.064 | -0.023 | -0.051 | 0.043 | -0.013 | -0.03 | 0.03
PTRHD1 (UniProt Q6GMV3) | -0.051 | 0.065 | -0.008 | 0.042 | -0.103 | -0.025 | 0.085 | 0.068 | -0.061 | 0.02 | 0.003 | 0.006 | 0.184 | -0.097 | 0.18 | 0.08 | 0.037 | 0.022 | -0.036 | 0.225
PIK3C3 (UniProt Q8NEB9) | 0.049 | 0.221 | 0.016 | -0.055 | 0.011 | 0.172 | 0.062 | 0.007 | 0.021 | 0.094 | 0.147 | -0.037 | -0.125 | 0.06 | 0.258 (active) | 0.164 | 0.012 | -0.008 | 0.127 | -0.101
PSMB6 (UniProt P28072) | -0.055 | 0.075 | -0.018 | 0.044 | -0.062 | -0.014 | -0.027 | 0.018 | 0.035 | -0.017 | 0.01 | 0.096 | 0.003 | 0.059 | -0.049 | 0.444 (active) | 0.011 | -0.029 | 0.049 | -0.037
POLD3 (UniProt Q15054) | 0.002 | -0.176 | 0.123 | -0.029 | 0.002 | -0.05 | 0.066 | 0.1 | 0.098 | 0.004 | 0.177 | -0.055 | 0.155 | -0.076 | 0.018 | -0.049 | 0.048 | 0.008 | -0.012 | -0.123
PPIL1 (UniProt Q9Y3C6) | -0.079 | 0.05 | -0.008 | -0.015 | -0.078 | 0.12 | -0.023 | -0.017 | -0.051 | -0.028 | -0.029 | 0.038 | 0.018 | 0.012 | 0 | 0.045 | -0.01 | 0.014 | 0.031 | -0.089
PRKAR1A (UniProt P10644) | 0.079 | 0.042 | 0.046 | -0.045 | -0.075 | 0.131 | 0.046 | -0.132 | 0 | 0.206 | 0.209 | 0.259 | 0.03 | 0.173 | 0.208 | 0.139 | 0.041 | 0.001 | 0 | -0.06
PIGT (UniProt Q969N2) | -0.004 | 0 | 0.012 | -0.02 | -0.081 | 0.046 | -0.006 | -0.013 | 0.027 | -0.007 | 0.033 | 0.023 | -0.017 | 0.005 | -0.045 | -0.029 | 0.029 | 0.047 | 0.036 | 0
PLSCR1 (UniProt O15162) | -0.017 | 0.01 | -0.012 | 0.033 | -0.006 | -0.046 | 0.016 | 0.145 | 0.051 | 0.037 | 0.079 | 0.017 | 0.101 | -0.024 | 0.037 | -0.096 | -0.075 | -0.017 | 0.042 | -0.619 (active)
PPIL2 (UniProt Q13356) | 0.035 | 0.012 | 0.05 | -0.032 | 0.01 | 0.131 | 0.076 | -0.023 | -0.02 | 0.028 | 0.029 | 0.027 | 0.061 | -0.012 | 0.121 | -0.081 | 0.039 | 0.131 | -0.079 | 0.037
PSMC5 (UniProt P62195) | -0.024 | 0.037 | -0.018 | 0 | -0.019 | -0.053 | -0.025 | -0.031 | 0.052 | -0.05 | 0.025 | 0.001 | -0.07 | 0.057 | -0.028 | 0.017 | 0.04 | 0.036 | 0.028 | -0.007
PSME4 (UniProt Q14997) | -0.023 | -0.091 | 0.005 | -0.123 | -0.045 | -0.03 | -0.071 | 0.037 | 0.044 | -0.045 | 0.036 | -0.161 | 0.013 | 0.052 | 0.02 | -0.082 | -0.078 | 0.093 | 0.045 | -0.09
PPP2R5A (UniProt Q15172) | 0.034 | -0.135 | 0.002 | -0.206 | -0.064 | 0.032 | -0.043 | 0.005 | 0.047 | -0.096 | -0.018 | -0.154 | 0.014 | 0.022 | 0.033 | -0.21 | -0.049 | 0.072 | -0.019 | -0.056
PARP16 isoform 3 (UniProt Q8N5Y8) | -0.029 | -0.13 | 0.039 | -0.056 | -0.075 | -0.097 | 0.011 | -0.03 | 0.071 | -0.008 | -0.008 | 0.076 | -0.021 | 0.079 | 0.048 | 0.081 | -0.007 | -0.081 | 0.072 | –

Source: the supplement of paper PMC10849652
